The source of these data is PubChem BioAssay (NCATS).

Assay [1] can be described thus: High-throughput drug toxicity screening in the BPDCN cell line Gen2.2 (AID 1224824; call rule not given here;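 note: cells exposed to compounds for 48 h before reading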). Conditions: Gen2.2 BPDCN cells; at 45.8 µM (top of the series) unless noted. In outline: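 Seed 500 exponentially growing Gen2.2 cells/well; add compounds by pin tool; incubate 48 h, 37 °C, 5% CO2; add CellTiter-Glo, 15 min RT; read luminescence. % activity vs DMSO (100%) and bortezomib (0%).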

Assay [2] in a line: High-throughput drug toxicity screening in the BPDCN cell line Cal-1 (AID 1224825; call rule not given here). Conditions: Cal-1 BPDCN cell viability, qHTS; at 45.8 µM (top of the series) unless noted. In outline:
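Viability of the BPDCN line Cal-1 is measured as ATP-based luminescence (CellTiter-Glo) following 48 h incubation with compounds. Percent activity uses DMSO-treated wells as 100% and 9.2 uM bortezomib as 0%.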
On the technique in general: Quantitative high-throughput screening tests each substance at several concentrations.

The nature of assay [3]: qHTS assay for measurement of the activity of small molecule inhibitors on Zika virus induced Caspase-3 activity in human astrocytoma cells (AID 1224859).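 Note: plate controls were ZIKV-infected untreated cells for no effect and uninfected cells for full effect.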 In outline: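 A cell-based luminescent caspase-3/7 assay used SNB-19 cells infected with ZIKV (2 FFU/cell) for 6 h following 1 h compound pretreatment.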
A short description of assay [4]: qHTS Screen of the MIPE 4.0 Collection Against Ewings Sarcoma (RDES) (AID 1259252). Note: nearly all actives have a fitted effect of over 35% in size. Note: potency is the fitted concentration of half-maximal effect. Put shortly:
(§1)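 Here, cells in 5% FBS RPMI were exposed for two days (48 h) to compound dilutions added four hours after plating. ATP-based CellTiter-Glo luminescence measured viability, normalized to vehicle and no-cell blanks.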

Assay [5] can be described thus: qHTS Screen of the MIPE 4.0 Collection Against Ewings Sarcoma (TC71) (AID 1259253). Note: nearly all actives have a fitted effect of over 40% in size. Note: potency is the fitted concentration of half-maximal effect. In outline:
as §1

Assay [6] can be described thus: qHTS Screen of the MIPE 4.0 Collection Against Ewings Sarcoma (EW8) (AID 1259255).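 For viability: 100% = DMSO-treated cells and 0% = medium-only wells without cells.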 Note: nearly all actives have a fitted effect of over 35% in size. Note: potency is the fitted concentration of half-maximal effect. In outline:
as §1

A short description of assay [7]: qHTS Screen of the MIPE 4.0 Collection Against Ewings Sarcoma (TC32) (AID 1259256). Note: nearly all actives have a fitted effect of over 45% in size. Note: potency is the fitted concentration of half-maximal effect. In outline:
as §1

Assay [8] in a line: qHTS assay to identify small molecule inhibitors of chordoma cells - UCH-1 (AID 1259355). Note: nearly all actives have a fitted effect of over 55% in size. Note: potency is the fitted concentration of half-maximal effect. Put shortly: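 A 48hr growth-inhibition format: each drug tested at 15 concentrations together with added auranofin, camptothecin, doxorubicin, rubitecan and topotecan, with cell viability quantified as CellTiter-Glo luminescence.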
Assay [9] is described as follows: qHTS assay to identify small molecule inhibitors of chordoma cells - UCH-2 (AID 1259356). Note: potency is the fitted concentration of half-maximal effect.
Assay [10] can be described thus: P-glycoprotein substrates identified in KB-8-5-11 adenocarcinoma cell line, qHTS therapeutic library screen (AID 1346987). Note: nearly all actives have a fitted effect of over 65% in size. Note: potency is the fitted concentration of half-maximal effect. Put shortly: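 In this qHTS, P-gp-rich KB-8-5-11 cells received library compounds across a concentration range. Viability was quantified by luminescence after 72 h at 37 degree C.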
Assay [11] can be described thus: P-glycoprotein substrates identified in KB-3-1 adenocarcinoma cell line, qHTS therapeutic library screen (AID 1346986). Note: nearly all actives have a fitted effect of over 60% in size. Particulars: KB-3-1 parental cells viability, CellTiter-Glo, 72 h; at 44.5 µM (top of the series). In outline: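 Using luminescence to quantify ATP, parental and P-gp-overexpressing KB cells were compared after 72 h compound titration. KB-8-5-11 was also run with the P-gp inhibitor tariquidar.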

Assay [12] has as its target Atrial natriuretic peptide receptor 1 (Homo sapiens) (UniProt P16066). In words: Natriuretic polypeptide receptor (hNpr1) antagonism - Pilot screen (AID 1347049; calls by dose curve;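 note: HEK293 cells with hNpr1 and GloSensor cGMP luciferase stimulated by 0.1 nM hNppA; agonist-evoked cGMP luminescence read 20 min after hNppA addition; % is set by controls: 0 for no effect and ±100 for the full control effect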). Put shortly:
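Cells expressing receptor plus cGMP biosensor are seeded and incubated overnight at 37C, then loaded with GloSensor reagent (2% final) at room temperature for 2 h. Library compounds go on for 30 min. A pre-read precedes agonist (hNppA, 0.1 nM final) and a 20-min readout.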

Assay [13] concerns the target Atrial natriuretic peptide receptor 2 (Homo sapiens) (UniProt P20594). In words: Natriuretic polypeptide receptor (hNpr2) antagonism - Pilot subtype selectivity assay (AID 1347050; calls by dose curve; note: % is set by controls: 0 for no effect and ±100 for the full control effect). Put shortly: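 Read-out: GloSensor luminescence (CCD imager), baseline vs post-stimulation. HEK293 cells expressing hNpr2; compounds pre-incubated 30-50 min at ambient temperature; hNppC 1 nM final, 20 min.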

“And” between values parts separate entries of the source, which are not always exact repeats. Equal entries are not always repeated. Records with an inconclusive call do not appear. Some structures have more than one record in an assay (separate samples or runs), and their calls can disagree. The source made the active and inactive calls. Unless noted, calls come from the whole dose curve; as a rule, active = well fitted curve in the direction sought with a large enough effect; inconclusive = small, poorly fitted or top-dose-only effect, or another doubt; inactive = no such curve, though single readings can be large; an effect the other way counts as inactive or inconclusive.

Chain of Atrial natriuretic peptide receptor 2 (Homo sapiens) (P20594 whole entry, looked up): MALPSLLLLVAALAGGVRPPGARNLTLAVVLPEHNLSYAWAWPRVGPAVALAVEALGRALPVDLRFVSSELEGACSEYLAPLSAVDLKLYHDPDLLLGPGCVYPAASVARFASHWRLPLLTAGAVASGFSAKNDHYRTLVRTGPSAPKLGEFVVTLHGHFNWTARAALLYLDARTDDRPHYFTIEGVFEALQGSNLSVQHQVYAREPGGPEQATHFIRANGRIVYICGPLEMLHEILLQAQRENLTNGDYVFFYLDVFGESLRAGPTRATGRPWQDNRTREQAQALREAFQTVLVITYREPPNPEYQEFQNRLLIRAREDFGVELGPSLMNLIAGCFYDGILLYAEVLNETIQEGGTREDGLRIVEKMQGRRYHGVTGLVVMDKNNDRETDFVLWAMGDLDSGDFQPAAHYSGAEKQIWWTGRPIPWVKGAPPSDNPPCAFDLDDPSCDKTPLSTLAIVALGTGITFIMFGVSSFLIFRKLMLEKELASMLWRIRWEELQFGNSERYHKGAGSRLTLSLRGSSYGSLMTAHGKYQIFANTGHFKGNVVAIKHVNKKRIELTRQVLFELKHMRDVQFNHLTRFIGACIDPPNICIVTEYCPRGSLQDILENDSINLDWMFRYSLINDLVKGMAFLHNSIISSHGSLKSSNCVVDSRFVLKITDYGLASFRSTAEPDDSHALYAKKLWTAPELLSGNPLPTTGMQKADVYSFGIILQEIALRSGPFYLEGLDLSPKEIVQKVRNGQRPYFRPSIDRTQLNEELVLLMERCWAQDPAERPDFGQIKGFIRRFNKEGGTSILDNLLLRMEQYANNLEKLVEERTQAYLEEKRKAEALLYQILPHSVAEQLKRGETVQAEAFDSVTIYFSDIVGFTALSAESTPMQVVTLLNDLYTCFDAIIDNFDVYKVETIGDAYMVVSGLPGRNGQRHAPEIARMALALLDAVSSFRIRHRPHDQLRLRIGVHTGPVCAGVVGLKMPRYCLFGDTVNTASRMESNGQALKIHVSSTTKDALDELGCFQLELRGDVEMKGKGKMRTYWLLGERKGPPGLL
Chain of Atrial natriuretic peptide receptor 1 (Homo sapiens) (P16066 whole entry, looked up): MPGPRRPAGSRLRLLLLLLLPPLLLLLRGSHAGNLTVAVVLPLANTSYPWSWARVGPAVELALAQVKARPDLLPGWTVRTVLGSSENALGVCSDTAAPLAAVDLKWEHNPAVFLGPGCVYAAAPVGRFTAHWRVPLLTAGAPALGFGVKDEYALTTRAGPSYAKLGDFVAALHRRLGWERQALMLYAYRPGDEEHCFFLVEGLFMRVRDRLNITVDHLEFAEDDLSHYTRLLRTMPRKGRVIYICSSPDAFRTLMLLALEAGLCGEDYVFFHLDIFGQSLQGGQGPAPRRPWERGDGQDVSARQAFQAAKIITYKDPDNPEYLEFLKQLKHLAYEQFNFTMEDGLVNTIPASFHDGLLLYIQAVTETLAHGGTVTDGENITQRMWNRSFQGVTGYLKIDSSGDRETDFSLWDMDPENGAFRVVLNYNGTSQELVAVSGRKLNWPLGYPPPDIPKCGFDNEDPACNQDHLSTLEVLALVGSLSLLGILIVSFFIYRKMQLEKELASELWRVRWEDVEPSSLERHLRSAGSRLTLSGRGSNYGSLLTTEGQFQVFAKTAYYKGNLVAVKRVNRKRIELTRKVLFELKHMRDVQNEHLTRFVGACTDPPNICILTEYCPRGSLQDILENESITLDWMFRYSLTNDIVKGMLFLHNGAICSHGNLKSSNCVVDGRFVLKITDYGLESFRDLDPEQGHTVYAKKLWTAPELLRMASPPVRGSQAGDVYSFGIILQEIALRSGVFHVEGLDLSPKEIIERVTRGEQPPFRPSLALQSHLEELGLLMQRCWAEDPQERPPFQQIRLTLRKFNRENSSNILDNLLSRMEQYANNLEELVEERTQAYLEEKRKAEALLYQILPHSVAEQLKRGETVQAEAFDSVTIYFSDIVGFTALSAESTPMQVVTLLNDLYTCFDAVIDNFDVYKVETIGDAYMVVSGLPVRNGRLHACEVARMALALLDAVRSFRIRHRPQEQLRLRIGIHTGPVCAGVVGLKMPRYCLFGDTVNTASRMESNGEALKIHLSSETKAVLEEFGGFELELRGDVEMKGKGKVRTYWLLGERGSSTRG

Consider `CC(C)(C)C(=O)OCOP(=O)(COCCn1cnc2c(N)ncnc21)OCOC(=O)C(C)(C)C`, for which the cell viability, % of control (lower = more cytotoxic) in [1] turned out to be 3.53%. Also, the viability (% of control) in assay [2] was determined as 2.56%. The Potency entry in assay [3], in [7], in [8], in assay [9] and in assay [10] was “inactive” each time. Also, the Potency was 0.372 µM (active) in [4], 0.833 µM (active) in assay [5] and 0.209 µM (active) in assay [6].

Turning to `O=S(=O)(c1cccc2cnccc12)N1CCCNCC1`, the cell viability, % of control (lower = more cytotoxic) in assay [1] came out at 21.4%. Besides, the viability (% of control) in [2] is 94.6%. Moreover, the Potency entry in assay [3], in assay [6], in [7], in assay [8], in assay [9] and in [10] was “inactive” each time. In addition, in assay [4], the Potency is 26.4 µM (active). Besides, the outcome in [11] was inactive.

`CN(Cc1cc(Br)cc(Br)c1N)C1CCCCC1`: in assay [1], the cell viability, % of control (lower = more cytotoxic) worked out at 226%. Further, in assay [2], the viability (% of control) stood at 107%. Also, the Potency result in [3], in assay [4], in assay [5], in assay [6], in assay [7] and in assay [9] was “inactive” in each case. Moreover, the Potency entry in assay [10] was “inactive”.

For the compound `CN(C)c1ccc(C(=C2C=CC(=[N+](C)C)C=C2)c2ccc(N(C)C)cc2)cc1`, the cell viability, % of control (lower = more cytotoxic) in [1] was determined as 1.19%. In addition, in assay [2], the viability (% of control) worked out at 1.42%. Further, the Potency result in assay [3] and in [7] was “inactive” each time. Besides, the Potency in assay [4] was 0.372 µM (active); in [5], 0.296 µM (active); in assay [6] it was 0.418 µM (active); in [8], 22.4 µM (active); in assay [9], 7.3 µM (active); in assay [10], 8.2 µM (active) and 1.48 µM (active).

With `C#CCN[C@@H]1CCc2ccccc21`, the cell viability, % of control (lower = more cytotoxic) in assay [1] was determined as 153%. The viability (% of control) in [2] came out at 57.2%. The Potency entry in assay [3], in assay [4], in assay [6], in [7], in assay [8] and in assay [9] was “inactive” in each case. Also, the Potency result in assay [10] was “inactive”.

In the case of `Cc1nnc(NS(=O)(=O)c2ccc(N)cc2)s1`, the cell viability, % of control (lower = more cytotoxic) in [1] is 114%. Besides, the viability (% of control) in [2] was 13.2%. Besides, the Potency entry in assay [3] and in assay [8] was “inactive” throughout. In addition, the Potency is 14.8 µM (active) in assay [4], 10.5 µM (active) in assay [5] and 13.2 µM (active) in [6].

In the case of `CN1CCCC(n2nc(Cc3ccc(Cl)cc3)c3ccccc3c2=O)CC1` (configuration not stated), in assay [1], the cell viability, % of control (lower = more cytotoxic) was 9.12%. Further, in [2], the viability (% of control) was 7.4%. Besides, the Potency entry in assay [3], in [8] and in assay [10] was “inactive” throughout. In addition, the Potency in assay [4] is 1.05 µM (active); in assay [6] it was 8.33 µM (active); in assay [7], 3.72 µM (active).

In the case of `CC(C)NCC(O)c1ccc(NS(C)(=O)=O)cc1` (configuration not stated), the cell viability, % of control (lower = more cytotoxic) in assay [1] stood at 203%. Besides, the viability (% of control) in [2] worked out at 120%. Moreover, the Potency result in [3], in assay [8], in assay [9], in assay [10], in [12] and in assay [13] was “inactive” in each case. Moreover, the Potency in [5] and in assay [6] was 16.6 µM (active) throughout.

On to `CNS(=O)(=O)CCc1ccc2[nH]cc(C3CCN(C)CC3)c2c1`, for which, in [1], the cell viability, % of control (lower = more cytotoxic) was determined as 238%. Further, the viability (% of control) in assay [2] stood at 23.9%. The Potency result in assay [3] and in assay [10] was “inactive” throughout. In addition, the Potency in [4] was 0.372 µM (active); in assay [5], 0.235 µM (active); in [6], 2.64 µM (active); in assay [7], 1.48 µM (active). Besides, the outcome in [11] was inactive.

With `C[C@@H](NCCCc1cccc(C(F)(F)F)c1)c1cccc2ccccc12`, the cell viability, % of control (lower = more cytotoxic) in assay [1] was 264%. Besides, the viability (% of control) in assay [2] is 110%. Also, the Potency result in assay [3], in assay [4] and in [6] was “inactive” each time. Further, the Potency in assay [9] is 25.9 µM (active); in assay [10], “inactive and 20.6 µM (active)”.

As for `O=C(NCC1CN(c2ccc(N3CCOCC3=O)cc2)C(=O)O1)c1ccc(Cl)s1` (configuration not stated), the cell viability, % of control (lower = more cytotoxic) in [1] is 29.6%. Besides, the viability (% of control) in assay [2] came out at 48.9%. The Potency result in assay [3], in [4], in [5], in assay [6], in assay [7] and in assay [10] was “inactive” throughout.

As for `C[C@]12C=CC(=O)C=C1CC[C@@H]1[C@@H]2C(=O)C[C@@]2(C)[C@H]1CC[C@]2(O)C(=O)CO`, the cell viability, % of control (lower = more cytotoxic) in assay [1] amounted to 158% [at 23.2 µM]. Besides, in [2], the viability (% of control) worked out at 86.4% [at 23.2 µM]. The Potency entry in [3], in assay [4], in [6], in assay [7], in assay [8] and in assay [9] was “inactive” in each case. For the same compound, the Potency result in assay [10] was “inactive”.

`COCCCOc1cc(C[C@@H](C[C@H](N)[C@@H](O)C[C@H](C(=O)NCC(C)(C)C(N)=O)C(C)C)C(C)C)ccc1OC`: the cell viability, % of control (lower = more cytotoxic) in [1] is 148%. For the same compound, the viability (% of control) in [2] was found to be 113%. Moreover, the Potency entry in assay [3], in assay [5], in [6], in assay [7] and in [10] was “inactive” in each case.

For the compound `CCCN[C@H]1CCc2nc(N)sc2C1`, in [1], the cell viability, % of control (lower = more cytotoxic) amounted to 133%. Further, the viability (% of control) in assay [2] worked out at 78%. For the same compound, the Potency result in assay [3], in assay [4], in assay [5], in [6], in [7] and in assay [8] was “inactive” in each case. Moreover, the Potency result in [10] is “inactive”.
